Screens deposited in PubChem by National Center for Advancing Translational Sciences (NCATS).
SKOV3 invasion: inhibitors of ovarian cancer cell adhesion and invasion in omental model; SKOV3ip1-GFP adhesion/invasion on 3D omental model, fluorescence; Potency, µM (titrated, usually from 45.8 µM), inactives show at the highest dose activity change, negative = inhibition, most hits filed as inhibitors; actives 0.1% (n = 46,000); AID 1963576;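 further: plate controls were DMSO wells for no effect and tomatine positive control wells for full effect; nearly all actives have a fitted effect of over 65% in size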
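Primary human omental fibroblast/mesothelial 3D culture pre-formed 48 h. SKOV3ip1-GFP cells added with compounds (0.36-46 umol/L), incubated 2 h RT/16 h 37 C, fixed; GFP cells quantified at 488/509 nm.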
NTMT1 inhibitor: inhibitors of human N-terminal methyltransferase NTMT1 | NTMT1 MTase-Glo SAH luminescence, purified enzyme | Q9BV86 | Potency, µM (top dose mostly 114 µM), for inactives: at the top dose activity change, negative = inhibition, actives largely listed as inhibitors | actives 2.5% (n = 59,000);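 further: plate controls were DMSO vehicle for no effect and no enzyme for full effect; nearly all actives have a fitted effect of over 65% in size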
Target sequence (Q9BV86 whole entry, looked up): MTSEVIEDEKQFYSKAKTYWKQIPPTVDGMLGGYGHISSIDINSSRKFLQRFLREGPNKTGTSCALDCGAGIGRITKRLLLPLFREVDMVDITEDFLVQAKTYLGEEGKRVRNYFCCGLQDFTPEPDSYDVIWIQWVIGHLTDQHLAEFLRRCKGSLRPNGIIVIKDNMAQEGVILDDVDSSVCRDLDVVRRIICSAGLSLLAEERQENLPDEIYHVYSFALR
p53null 32C kill: p53 null cell cytotoxicity, permissive temperature. H1299-neo p53 null cells, ATP luminescence, 24 h, 32C. actives 0.62% (n = 55,000). Potency, µM (series often up to 46.1 µM), for inactives: top-dose activity change, negative = cytotoxicity, actives largely listed as cytotoxic. AID 903;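 further: 0% = DMSO only and -100% = full killing by 100 µM tamoxifen; nearly all actives have a fitted effect of over 55% in size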
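ATP-content luminescence in p53-null H1299-neo cells after 24 h compound exposure (up to 46 uM) at 32C permissive temperature; 0% and 100% killing set by DMSO and 100 uM tamoxifen; Hill-equation AC50.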
p53null 39C kill: kills p53 null cells at the nonpermissive temperature. actives 0.97% (n = 55,000). Potency, µM (doses to about 46.1 µM), inactives show at the top dose activity, negative = cell killing, usual class: cytotoxic. AID 904. H1299 p53-null (neo) cells, 39C, ATPlite viability, 24 h;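 further: 0% = DMSO only and -100% = full killing by 100 µM tamoxifen; nearly all actives have a fitted effect of over 50% in size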
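H1299 lung cancer cells, p53-null (H1299-neo) or expressing p53 A138V (H1299-p53A138V), were plated overnight at 37C, then exposed to compounds at up to 46 uM for 24 hr at 39C. Viability was read by ATP-based luminescence.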
* hit, by the source's call; i = inactive; ? = inconclusive; . = not tested or not shown; ! = a repeat was not active; [ ] = remark or other dose. This is one part of a sample in which hits are shown more often than they occur. The call rests on the fitted dose curve; in most records, active means well fitted curve in the direction sought with a large enough effect; inconclusive means small, poorly fitted or top-dose-only effect, or another doubt; inactive means no such curve, though single readings can be large; an effect the other way counts as inactive or inconclusive. Potency means the concentration at half of the fitted maximal effect.

SMILES | SKOV3 invasion | NTMT1 inhibitor | p53null 32C kill | p53null 39C kill
CC1CCN(S(=O)(=O)c2ccc3c(c2)N(CC(=O)N2CCN(c4ccccc4)CC2)C(=O)CO3)CC1 | i | 89.1µM* | 7.5% | -14.0%
CC1Cc2ccccc2N1C(=O)Cc1nc(N2CCOCC2)cc(=O)[nH]1 (stereo not drawn) | . | 0.8% | . | .
Cc1cccc(CN2CCN(C(c3ccccc3)c3ccc(Cl)cc3)CC2)c1 (stereo not drawn) | -11.1% | 31.6µM*! | . | .
Cc1ccc(OC(=O)c2cc(-c3ccc4c(c3)OCCO4)on2)cc1C | i | 15.3% | ? | 25.1µM*
CCOc1ccc(N/C=C/C(=O)c2ccccc2)c([N+](=O)[O-])c1 | . | . | 6.31µM* | .
Cc1ccc(C)c(Cn2c(=O)n(CCCCC(=O)NCc3ccc4c(c3)OCO4)c(=O)c3ccccc32)c1 | i | 89.1µM* | 11.3% | -11.6%
Cc1cc(-c2cc(O)ccc2Cl)cc2nnc(Nc3ccc(OCCN4CCCC4)cc3)nc12 | . | 20µM* | . | .
Cc1cnc(-c2ccccc2C(C)C)nc1NCc1ccc(-c2ccc(F)nc2)cc1 | . | 12.2% | . | .
Cn1cc(C(=O)N/N=C/c2cccs2)c2ccccc21 | . | . | -10.8% | -18.9%
CCN(CC)CCOc1ccc(Nc2ncc3cc(-c4c(Cl)cccc4Cl)c(=O)n(C)c3n2)cc1 | -24.8% | 79.4µM*! | . | .
O=S(=O)(Nc1cccc(-c2ccc(N3CCCC3)nn2)c1)c1cc(F)ccc1F | 2.3% | . | -10.4% | -9.6%
C[C@@]1(c2ncncc2F)NC(=O)c2cc(-c3cn[nH]c3)ccc21 | . | 0.2% | . | .
CCS(=O)(=O)c1ccccc1C(=O)Nc1ccc(-c2nc3ccccc3s2)cc1 | i | -3.4% | -3.6% | -14.8%
Cc1ccc(Cn2c(=O)n(CCCCC(=O)NCc3ccccc3Cl)c(=O)c3ccccc32)cc1 | 35.4% | 12.0% | -11.8% | -10.3%
CC(C)=CC[C@@H](O)C1=CC(=O)c2c(O)ccc(O)c2C1=O | 7.8% | 50.1µM*! | . | .
CC(C)CCNC(=O)c1ccc2c(c1)nc1n2CCCCC1 | -3.3% | -1.5% | 7.94µM* | 6.31µM*
Cc1cccc2c1-c1sc(C(=O)Nc3ccccc3C(N)=O)cc1CO2 | -7.0% | -3.8% | 15.8µM* | ?
Cn1c(=O)nc2n(-c3ccc(Cl)c(Cl)c3)c3cc(Cl)ccc3cc-2c1=O | -10.1% | ? | 1.1% | 11.8%
COc1ccc(C)cc1NC(=O)c1ccc2c(=O)n3c(nc2c1)CCCCC3 | -2.0% | 79.4µM* | -6.5% | ?
Nc1cccc2c1CN([C@H]1CCC(=O)NC1=O)C2=O | . | 11.6% | . | .
CCC(C)C(N)C(=O)NCCN1CCOCC1 (stereo not drawn) | . | 3.7%[57.5 µM] | . | .
CC[C@@H](Nc1c(Nc2cccc(C(=O)N(C)C)c2O)c(=O)c1=O)c1ccc(C)o1 | . | 6.1%[57.5 µM] | . | .
CCc1ccc(-c2cn3nc(CC)sc3n2)cc1 | -22.2% | -10.1% | 12.6µM* | 10µM*
Cc1ccccc1C(=O)N1CCc2cc(-c3ccnc(NC(=O)Cc4ccccc4)n3)ccc21 | . | 0.4% | . | .
Cn1nccc1Nc1nccc(-c2cc3c(s2)C(C)(C)N(CCN2CCOCC2)C3=O)n1 | . | 2.6% | . | .
SMILES | SKOV3 invasion | NTMT1 inhibitor | p53null 32C kill | p53null 39C kill
C[n+]1cc(NC(=O)c2cccc(C(=O)Nc3cc4ccccc4[n+](C)c3)n2)cc2ccccc21 | . | 50.1µM* | . | .
COc1ccc(NC(=O)C(=O)NCC(c2cccnc2)N2CCc3ccccc3C2)cc1 (stereo not drawn) | 9.3% | 8.7% | 12.6µM* | 20µM*
c1ccc(Cn2c(-c3ccc(OCC(C4CCNCC4)n4c(-c5ccccc5)nc5ccccc54)cc3)nc3ccccc32)cc1 (stereo not drawn) | . | 28.2µM* | . | .
O=c1c(-c2ccc(O)cc2)coc2cc(O)cc(O)c12 | 18.7% | 70.8µM*! | . | .
Cc1ccc(CNc2ncnc3c2nc2n3CCCC2)cc1 | 24.9% | -20.8% | -12.4% | -12.8%
O=S(=O)(Nc1cccc(-c2ccc(N3CCCCCC3)nn2)c1)c1ccccc1 | i | . | -20.3% | ?
O=C(O)[C@H](Cc1ccccc1)Oc1ccc(-c2ccccc2)cc1 | . | 5.1%[57.5 µM] | . | .
C[C@@H]1CN(CC(=O)N2CC(C)(C)c3ncc(Cc4ccc(F)cc4)cc32)[C@@H](CN2CCOC[C@H]2C)CN1 | . | 79.4µM*! | . | .
Cc1cc(N[S+](=O)([O-])c2ccc(NC(=O)Cc3ccc4c(c3)OCCO4)cc2)no1 | . | 7.8% | . | .
CC(=O)c1ccccc1-c1ncc(C)c(NCc2ccc(-c3cccnc3)cc2)n1 | . | -4.8% | . | .
CC(C)Oc1ccc(CCNC(=O)c2cc3sccc3n2Cc2ccccc2)cc1OC(C)C | . | 16.8% | . | .
CC(C)OCc1cc(CN2CCN(c3ccccc3)CC2)c(O)c2ncccc12 | 6.3% | 5.9% | ? | 1.26µM*
CCN(CC)CCOCCOC(=O)C1(c2ccccc2)CCCC1 | . | 10µM* | . | .
Cc1ccc(CCNC(=O)c2cc3c(s2)-c2ccccc2OC3)cc1 | ? | -16.9% | -4.9% | -25.6%
CC(C)CCOc1ccc(C2N=C(N)Nc3nc4ccccc4n32)cc1 (stereo not drawn) | 12.6µM* | -4.6% | . | .
O=S(=O)(Nc1cccc(-c2ccc(N3CCCCC3)nn2)c1)c1ccc(Cl)s1 | -5.1% | . | 15.8µM* | 10µM*
COc1ccc(-c2cc(C(=O)N3CCN(c4ccccc4OC)CC3)c3cc(C(C)C)ccc3n2)cc1 | -3.0% | 6.6% | 4.3% | 20.0%
O=C(O)C1(C(=O)O)CCC1.[NH2-].[NH2-].[Pt+2] | . | 17.8µM* | . | .
O=C1NC(=O)/C(=C\c2ccc(-c3ccc(F)cc3O)o2)S1 | . | 28.2µM* | . | .
Cc1cc2c(C(C)C)c(O)c(O)c(C=O)c2c(O)c1-c1c(C)cc2c(C(C)C)c(O)c(O)c(C=O)c2c1O | -13.4% | 20µM*! | . | .
COc1cc2ncnc(Nc3cccc(Cl)c3)c2cc1OC | 4.0% | 25.1µM* | . | .
COc1ccc(S(=O)(=O)N[C@@H](CNc2nc(C)nc(N3CCC(c4ccc5c(n4)NCCC5)CC3)c2C)C(=O)O)cc1 | . | 8.5% | . | .
N#Cc1c(-n2ncnc2-c2ccc(F)cc2)sc2c1CCCCC2 | -4.2% | -13.9% | 10µM* | ?
COC(=O)C1=C(C)NC(c2ncc(F)cc2F)=N[C@H]1c1ccc(F)cc1Cl | . | 14.5% | . | .
O=C(Nc1ccc(Cl)c([N+](=O)[O-])c1)Nc1nnc(C2CCCCC2)s1 | . | 5.9% | . | .
SMILES | SKOV3 invasion | NTMT1 inhibitor | p53null 32C kill | p53null 39C kill
CC(=O)c1nn(-c2ccc(Br)cc2)cc1C(=O)c1ccco1 | . | . | 4.0% | 2.6%
Cc1cc2c(s1)c1cnn(Cc3ccc(Cl)cc3)c(=O)c1n2C | . | 89.1µM* | . | .
O=C(CSc1nnc2[nH]c(=O)cc(-c3ccccc3)n12)Nc1ccccc1C(F)(F)F | -7.3% | -10.1% | ? | ?
COc1cc(Nc2nc(-c3ccncc3)nc3ccccc23)ccc1N1CCN(C)CC1 | . | 8.91µM* | . | .
Cc1ccccc1CC1C(=O)Nc2ccc(Br)cc21 (stereo not drawn) | i | ? | -7.4% | -11.9%
CC(=O)OC(C(=O)N1CCN(c2ccc(F)cc2)CC1)c1ccccc1 (stereo not drawn) | . | . | -0.7% | -1.5%
Cc1cccc(CNc2ccnc(-c3ccc4ccccc4c3)n2)c1 | . | 11.4% | . | .
